Assay results: PubChem BioAssay (NCATS)
A number with no mark means an inactive call. Records with an inconclusive call do not appear. Calls of active or inactive are those of the source. Unless noted, the call rests on the fitted dose curve; in most records, active means well fitted curve in the direction sought with a large enough effect; inconclusive means small, poorly fitted or top-dose-only effect, or another doubt; inactive means no such curve, though single readings can be large; an effect the other way counts as inactive or inconclusive.

Key:
[1] = target: Cytochrome P450 1A2 (Homo sapiens) (UniProt P05177); assay: p450-cyp1a2 (AID 410; calls by dose curve; further: potency means the concentration at half of the fitted maximal effect)
Procedure, shortened: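 Read-out is luminescence from luciferin produced by CYP1A2 demethylation of Luciferin-ME (100uM, at Km). Detection reagent stopped the 60 min NADPH-dependent reaction; signals were normalized to 57 uM furafylline.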

[2] = NFAT Signaling Pathway (AID 444; active means well fitted curve in either direction with a large enough effect, not every such curve was filed as active;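 further: carbachol stimulus at about its EC50 of 1 µM final; on the % scale 0 is the no-effect control and ±100 the full control effect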); conditions: Jurkat NFAT-bla M1, carbachol, beta-lactamase ratio, 5 h; at 17.2 µM (top of the series) unless noted
Procedure, shortened: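 Jurkat cells carrying an NFAT-driven β-lactamase reporter and co-transfected muscarinic M1 receptor were treated with compound plus carbachol (1 uM final, an EC50 level) for 5 h at 37 °C. CCF4 loading followed for 1 h at RT; 460/530 nm ratio gave %activity.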

[3] = target: Glucocorticoid receptor (Homo sapiens) (UniProt P04150); assay: GR-GFP Redistribution (AID 450;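 active means compounds whose dose series gives a full or clear partial fitted curve of increased nuclear translocation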; further: potency means the concentration at half of the fitted maximal effect)
[4] = target: Glucocorticoid receptor (Homo sapiens) (UniProt P04150); assay: GR-EFC Redistribution (AID 451; calls by dose curve; further: potency means the concentration at half of the fitted maximal effect); conditions: CHO-K1 GR-EFC translocation, beta-gal luminescence, 2 h
Procedure, shortened: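 CHO-K1 cells stably expressing nuclear-localized β-gal enzyme acceptor and GR fused C-terminally to the enzyme donor fragment; ligand-driven nuclear translocation restores β-gal by complementation. Compounds titrated up to 46 uM final, 2 h at 37 °C; luminescence read.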

[5] = target: Mitogen-activated protein kinase 10 (Mus musculus) (UniProt Q61831); assay: JNK3 AlphaScreen Assay (AID 530; active means well fitted curve in either direction with a large enough effect, not every such curve was filed as active;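 further: kinase came from lysate of stimulated human HepG2 cells; signal reports phosphorylation of biotinylated GST-cJun 1-79 at Ser73 with 10 µM ATP; on the % scale 0 is the no-effect control and ±100 the full control effect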)
Procedure, shortened: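 Biotinylated GST-cJun(1-79) served as substrate for JNK3 in HepG2 lysates stimulated with IL-1beta and TNF-alpha. ATP was 10 uM final, pH 7.6. Ser73 phosphorylation was quantified by AlphaScreen (680 nm excitation).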

[6] = target: Cytochrome P450 3A4 (Homo sapiens) (UniProt P08684); assay: qHTS Assay for Activators of Cytochrome P450 3A4 (AID 885); further: nearly all actives have a fitted effect of over 65% in size
Procedure, shortened: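 Luminescent readout of luciferin formed from 25 uM Luciferin-PPXE (KM level) by 20 nM CYP3A4 in 200 mM KPO4, with 60 min NADPH-driven reaction at room temperature after 10 min compound exposure. Ketoconazole (57 uM) defined 100% inhibition.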

[7] = target: Pyruvate kinase (Leishmania mexicana) (UniProt Q27686); assay: qHTS Validation Assay for Inhibitors of Leishmania Mexicana Pyruvate Kinase (AID 945); further: potency means the concentration at half of the fitted maximal effect
Procedure, shortened: (§1)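 Luminescent ATP detection (PKLight) after a 1 h room-temperature reaction of 0.2 nM LmPYK E451W mutant with 0.5 mM PEP and 0.1 mM ADP at pH 7.2. Activity is normalized to DMSO-only control wells.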

[8] = target: Pyruvate kinase PKM (Homo sapiens) (UniProt P14618); assay: qHTS Assay for Activators of Human Muscle Pyruvate Kinase (AID 954; active means well fitted curve in the direction sought with a large enough effect, not every such curve was filed as active;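 further: 0% = uninhibited enzyme and -100% = no enzyme or full thiadiazolimine inhibition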)
Procedure, shortened: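 ATP production by PKM2 detected via luciferase luminescence after 1 h room-temperature reaction (0.1 nM enzyme, PEP at Km 0.5 mM, ADP 0.1 mM, pH 7.2 imidazole buffer). Inhibition scaled to no-enzyme control; activation referenced to 0.3 nM enzyme wells.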

[9] = target: Pyruvate kinase PKM (Homo sapiens) (UniProt P14618); assay: qHTS Assay for Inhibitors of Human Muscle Pyruvate Kinase (AID 958)
Procedure, shortened: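 Screening used highly purified human pyruvate kinase M2 under submaximal activity, with PEP at its Km and ADP below Km. After an hour at room temperature, ATP was read by luciferase luminescence.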

[10] = target: Pyruvate kinase (Leishmania mexicana) (UniProt Q27686); assay: qHTS Validation Assay for Activators of Leishmania Mexicana Pyruvate Kinase (AID 959)
Procedure, shortened: as §1

[11] = target: Alpha-galactosidase A (Homo sapiens) (UniProt P06280); assay: Counterscreen for Glucocerebrosidase Inhibitors: qHTS Assay for Human alpha-Galactosidase at pH 4.5 (AID 992); further: 0% is about no effect
Procedure, shortened: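 Fluorogenic 1536-well qHTS at pH 4.5 (citrate, Tween-20): 2 nM enzyme, 80 uM 4-MU-alpha-galactoside, 20 min room temperature, NaOH/glycine stop. Titration 0.7 nM to 77 uM, data normalized to no-enzyme and full-activity controls, Hill-fitted AC50.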

[12] = target: alpha-glucosidase (Oryza sativa, rice) (UniProt Q653V4); assay: Counterscreen for Glucocerebrosidase Inhibitors: qHTS Assay for Rice alpha-Glucosidase at pH 5.0 (AID 997);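 further: 0% = full activity with enzyme and -100% = basal without enzyme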
Procedure, shortened: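 Endpoint fluorogenic assay at pH 5.0: compounds (0.7 nM to 77 uM) titrated against 4 nM rice enzyme and 400 uM 4-MU-alpha-glucoside for 20 min at room temperature; NaOH/glycine stop, read ex 365/em 440 nm, Hill-fitted AC50.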

[13] = Stat Signaling Pathway (AID 446; active means well fitted curve in either direction with a large enough effect, not every such curve was filed as active;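 further: ME-180 cervical cancer cells given 40 pM IL-6 alongside compound; SIE-controlled beta-lactamase reporter measured as 460/530 nm FRET emission ratio; on the % scale 0 is the no-effect control and ±100 the full control effect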); conditions: ME-180 SIE beta-lactamase reporter, IL-6 stimulated, 5 h; at 17.2 µM (top of the series) unless noted
Procedure, shortened: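 FRET read-out (405 nm excitation, 460/530 nm emission) of a beta-lactamase reporter under a STAT-inducible element in ME-180 cervical carcinoma cells. Cells with compound receive 40 pM IL-6 for 5 h. Values are normalised to AC90 stimulation and AC90 JAK-inhibitor controls.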

[14] = target: 3',5'-cyclic-AMP phosphodiesterase 4B (Homo sapiens) (UniProt Q07343); assay: qHTS Assay for Inhibitors of PDE-IV (AID 607; active means well fitted activation curve with a large enough effect in the main read-out, with a control signal flat, not every such curve was filed as active; further: % of control where 0% means no effect)
Procedure, shortened: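 Cell-based read-out of cAMP via a modified cyclic nucleotide-gated channel and membrane potential dye (535/590 nm) in HEK293 cells expressing PDE4 endogenously. Compounds tested up to 22.9 uM final; 100 uM RO 20-1724 reference.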

[15] = target: Guanine nucleotide-binding protein G(i) subunit alpha-1 (Homo sapiens) (UniProt P63096); assay: qHTS Assay for Inhibitors of RGS12 GoLoco Motif Activity (Green Fluorophore) (AID 879);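 further: 0% = labeled peptide with Gαi1 and full inhibition = labeled peptide alone without protein; negative values mean loss of peptide binding seen as reduced polarization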
Procedure, shortened: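 A drop in FITC polarization marked displacement of the FITC-tagged RGS12 GoLoco peptide (10 nM) from Gαi1 (50 nM). Compounds were incubated 10 min at room temperature in Tris pH 7.5 buffer containing 150 mM NaCl, 0.1 mM GDP and 0.05% NP40; unlabeled peptide titration served as control.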

[16] = AP1 Signaling Pathway (AID 357; active means well fitted curve in either direction with a large enough effect, not every such curve was filed as active;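 further: ME-180 reporter cells stimulated with EGF at its EC50 level; on the % scale 0 is the no-effect control and ±100 the full control effect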); conditions: ME-180 AP-1-bla reporter, EGF-induced, beta-lactamase ratio, 5 h; at 17.2 µM (top of the series) unless noted
Procedure, shortened: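 Modulation of EGF-driven AP-1 transcription was assessed with a beta-lactamase reporter in ME-180 cells. Compound and EC50 EGF were co-incubated 5 hours at 37 °C before 2.5-hour CCF4 loading at room temperature and dual-emission reading.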

[17] = qHTS Assay for Identification of Small Molecule Agonists for Hypoxia Response Element Signaling Pathway (AID 914; active means well fitted activation curve with a large enough effect in the signal ratio, with a control signal flat, not every such curve was filed as active; the % refers to the signal ratio; further: potency means the concentration at half of the fitted maximal effect); conditions: ME-180 (cervical carcinoma) HRE-bla reporter, beta-lactamase ratio, CoCl2, 17 h; activation: active compounds read high
Procedure, shortened: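 HRE-bla ME-180 cells, overnight plating in Opti-MEM with 0.5% dialyzed FBS; cpd titration + EC50 CoCl2, 17 h, 37 degrees Celsius; CCF4 2.5 h RT; 460/530 nm ratio; AC50.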

Chain of Glucocorticoid receptor (Homo sapiens) (P04150 whole entry, looked up, the tested form may be a part): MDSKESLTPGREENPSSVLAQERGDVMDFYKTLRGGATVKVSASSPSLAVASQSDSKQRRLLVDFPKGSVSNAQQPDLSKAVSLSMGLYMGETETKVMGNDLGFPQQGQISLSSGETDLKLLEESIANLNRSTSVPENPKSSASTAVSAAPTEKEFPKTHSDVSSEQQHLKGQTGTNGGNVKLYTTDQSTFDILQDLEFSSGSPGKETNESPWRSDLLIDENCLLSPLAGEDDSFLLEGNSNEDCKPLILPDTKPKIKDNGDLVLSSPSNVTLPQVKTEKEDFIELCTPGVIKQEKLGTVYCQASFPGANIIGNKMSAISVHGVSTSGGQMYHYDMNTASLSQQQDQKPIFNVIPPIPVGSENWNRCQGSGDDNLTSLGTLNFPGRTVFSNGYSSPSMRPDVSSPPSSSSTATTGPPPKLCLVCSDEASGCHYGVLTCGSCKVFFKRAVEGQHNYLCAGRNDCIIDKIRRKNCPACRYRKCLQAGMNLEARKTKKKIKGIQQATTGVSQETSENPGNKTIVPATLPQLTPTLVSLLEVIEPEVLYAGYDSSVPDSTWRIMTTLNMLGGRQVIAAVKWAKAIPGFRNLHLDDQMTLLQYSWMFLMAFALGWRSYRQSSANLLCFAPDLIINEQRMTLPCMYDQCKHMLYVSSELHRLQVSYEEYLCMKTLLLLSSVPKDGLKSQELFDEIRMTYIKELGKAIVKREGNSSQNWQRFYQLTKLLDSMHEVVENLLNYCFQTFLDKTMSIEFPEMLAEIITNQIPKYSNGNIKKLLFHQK
Chain of Pyruvate kinase PKM (Homo sapiens) (P14618 whole entry, looked up): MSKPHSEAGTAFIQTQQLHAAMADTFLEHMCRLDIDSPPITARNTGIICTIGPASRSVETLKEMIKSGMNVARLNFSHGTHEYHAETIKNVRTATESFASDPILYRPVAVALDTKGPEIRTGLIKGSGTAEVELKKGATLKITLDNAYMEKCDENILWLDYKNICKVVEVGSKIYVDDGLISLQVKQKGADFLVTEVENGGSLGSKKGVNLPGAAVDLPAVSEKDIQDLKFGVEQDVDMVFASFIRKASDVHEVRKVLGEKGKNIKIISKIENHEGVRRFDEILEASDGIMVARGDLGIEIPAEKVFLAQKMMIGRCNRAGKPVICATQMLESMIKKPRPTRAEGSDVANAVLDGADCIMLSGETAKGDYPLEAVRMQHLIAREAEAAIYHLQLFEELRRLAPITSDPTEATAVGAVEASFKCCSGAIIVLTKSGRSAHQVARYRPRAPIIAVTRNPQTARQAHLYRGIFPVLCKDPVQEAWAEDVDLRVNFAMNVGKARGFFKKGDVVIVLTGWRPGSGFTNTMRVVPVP
Chain of Pyruvate kinase (Leishmania mexicana) (Q27686 2-499 E452W): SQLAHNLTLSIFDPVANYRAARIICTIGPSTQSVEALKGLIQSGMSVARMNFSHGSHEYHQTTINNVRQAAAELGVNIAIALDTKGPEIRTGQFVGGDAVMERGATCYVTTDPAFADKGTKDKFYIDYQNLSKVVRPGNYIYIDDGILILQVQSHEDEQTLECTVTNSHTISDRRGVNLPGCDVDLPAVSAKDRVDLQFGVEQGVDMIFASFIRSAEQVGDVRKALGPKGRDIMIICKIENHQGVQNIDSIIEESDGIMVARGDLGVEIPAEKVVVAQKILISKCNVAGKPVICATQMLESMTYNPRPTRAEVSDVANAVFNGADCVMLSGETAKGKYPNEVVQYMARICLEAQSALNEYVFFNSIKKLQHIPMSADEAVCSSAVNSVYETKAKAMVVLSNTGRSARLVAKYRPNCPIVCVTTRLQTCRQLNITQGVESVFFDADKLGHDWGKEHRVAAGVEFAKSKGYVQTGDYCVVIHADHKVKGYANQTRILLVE
Chain of Cytochrome P450 1A2 (Homo sapiens) (P05177 whole entry, looked up): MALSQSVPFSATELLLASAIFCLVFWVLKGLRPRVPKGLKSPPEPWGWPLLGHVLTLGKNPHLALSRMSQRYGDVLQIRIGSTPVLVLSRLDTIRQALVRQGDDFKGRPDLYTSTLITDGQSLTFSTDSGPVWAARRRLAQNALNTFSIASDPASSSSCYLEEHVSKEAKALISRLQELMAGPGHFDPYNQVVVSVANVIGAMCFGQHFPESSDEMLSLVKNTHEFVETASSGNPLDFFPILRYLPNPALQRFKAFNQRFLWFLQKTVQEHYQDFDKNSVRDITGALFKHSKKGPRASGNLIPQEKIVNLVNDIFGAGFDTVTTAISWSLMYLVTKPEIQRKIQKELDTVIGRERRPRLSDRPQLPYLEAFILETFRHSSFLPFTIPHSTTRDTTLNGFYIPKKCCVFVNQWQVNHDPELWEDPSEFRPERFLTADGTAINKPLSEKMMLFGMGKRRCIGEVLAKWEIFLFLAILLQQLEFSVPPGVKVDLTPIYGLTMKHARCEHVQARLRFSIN
Chain of Alpha-galactosidase A (Homo sapiens) (P06280 whole entry, looked up): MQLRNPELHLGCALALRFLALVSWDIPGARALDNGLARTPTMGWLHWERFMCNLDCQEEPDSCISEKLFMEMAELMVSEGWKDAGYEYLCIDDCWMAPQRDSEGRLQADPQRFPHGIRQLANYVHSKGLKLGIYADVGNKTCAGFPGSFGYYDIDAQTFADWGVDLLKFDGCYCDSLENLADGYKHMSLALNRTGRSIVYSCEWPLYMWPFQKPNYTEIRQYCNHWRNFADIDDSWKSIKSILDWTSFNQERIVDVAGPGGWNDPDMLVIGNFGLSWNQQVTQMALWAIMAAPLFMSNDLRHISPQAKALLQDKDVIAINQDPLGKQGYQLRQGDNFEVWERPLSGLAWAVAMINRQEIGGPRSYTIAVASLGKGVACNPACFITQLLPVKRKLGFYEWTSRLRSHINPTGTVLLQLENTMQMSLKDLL
Chain of Cytochrome P450 3A4 (Homo sapiens) (P08684 whole entry, looked up): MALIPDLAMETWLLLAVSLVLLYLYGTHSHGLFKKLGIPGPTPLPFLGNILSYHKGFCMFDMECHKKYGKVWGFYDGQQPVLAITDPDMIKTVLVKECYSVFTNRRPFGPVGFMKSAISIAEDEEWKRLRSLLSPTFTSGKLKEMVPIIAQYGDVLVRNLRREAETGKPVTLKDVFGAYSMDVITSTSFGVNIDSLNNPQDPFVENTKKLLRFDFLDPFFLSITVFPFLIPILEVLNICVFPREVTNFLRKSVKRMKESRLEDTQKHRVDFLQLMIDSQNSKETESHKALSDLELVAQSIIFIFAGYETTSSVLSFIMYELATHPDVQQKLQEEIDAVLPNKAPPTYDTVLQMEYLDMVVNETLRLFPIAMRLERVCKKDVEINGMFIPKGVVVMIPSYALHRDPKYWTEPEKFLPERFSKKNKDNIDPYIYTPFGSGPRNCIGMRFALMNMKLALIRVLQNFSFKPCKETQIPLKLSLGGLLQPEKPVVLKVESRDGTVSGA
Chain of Guanine nucleotide-binding protein G(i) subunit alpha-1 (Homo sapiens) (P63096 whole entry, looked up): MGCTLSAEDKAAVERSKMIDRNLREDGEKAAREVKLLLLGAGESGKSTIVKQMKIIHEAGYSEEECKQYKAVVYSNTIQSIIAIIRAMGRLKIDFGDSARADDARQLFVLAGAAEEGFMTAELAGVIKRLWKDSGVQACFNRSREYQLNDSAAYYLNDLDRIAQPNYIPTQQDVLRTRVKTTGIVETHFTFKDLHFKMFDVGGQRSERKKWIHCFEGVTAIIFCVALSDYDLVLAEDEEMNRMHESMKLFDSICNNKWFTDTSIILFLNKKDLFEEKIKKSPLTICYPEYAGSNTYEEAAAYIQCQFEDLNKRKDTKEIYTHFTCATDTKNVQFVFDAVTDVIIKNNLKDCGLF
Chain of 3',5'-cyclic-AMP phosphodiesterase 4B (Homo sapiens) (Q07343 whole entry, looked up): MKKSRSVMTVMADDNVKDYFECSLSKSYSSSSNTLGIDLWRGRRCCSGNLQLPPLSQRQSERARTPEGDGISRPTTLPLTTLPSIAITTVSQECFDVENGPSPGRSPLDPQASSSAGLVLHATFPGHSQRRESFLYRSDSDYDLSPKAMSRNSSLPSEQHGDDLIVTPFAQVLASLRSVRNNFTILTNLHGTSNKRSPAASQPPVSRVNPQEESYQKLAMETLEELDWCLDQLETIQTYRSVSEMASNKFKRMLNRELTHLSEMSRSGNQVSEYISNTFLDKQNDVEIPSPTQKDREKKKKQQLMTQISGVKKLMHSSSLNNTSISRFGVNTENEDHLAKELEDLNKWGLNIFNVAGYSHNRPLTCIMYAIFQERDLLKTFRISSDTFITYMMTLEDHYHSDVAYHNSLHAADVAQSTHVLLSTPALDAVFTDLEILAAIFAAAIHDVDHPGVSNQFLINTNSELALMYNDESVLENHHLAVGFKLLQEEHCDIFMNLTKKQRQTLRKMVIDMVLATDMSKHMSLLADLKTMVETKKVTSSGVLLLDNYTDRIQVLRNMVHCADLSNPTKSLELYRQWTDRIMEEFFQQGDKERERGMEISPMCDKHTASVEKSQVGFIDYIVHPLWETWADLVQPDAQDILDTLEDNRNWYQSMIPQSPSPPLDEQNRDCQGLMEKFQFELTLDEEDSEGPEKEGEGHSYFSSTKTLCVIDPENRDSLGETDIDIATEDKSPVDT

| Compound | Potency [1] | activity change, negative = inhibition [2] | Potency [3] | Potency [4] | Potency [5] | Potency [6] | Potency [7] | outcome [8] | Potency [9] | Potency [10] | outcome [11] | outcome [12] | activity, negative = inhibition [13] | Potency [14] | outcome [15] | activity change, negative = inhibition [16] | Potency [17] |
| --- | --- | --- | --- | --- | --- | --- | --- | --- | --- | --- | --- | --- | --- | --- | --- | --- | --- |
| Oc1cc(O)cc(/C=C\c2ccc(O)c(O)c2)c1 | 5.01 µM (active) | 5.18% [at 38 µM] | > 46 µM | > 46 µM | inactive | inactive | 1.26 µM (active) | inactive | 2.51 µM (active) | inactive | inactive | inactive | – | – | – | – | – |
| O=C(/C=C\c1ccc(O)c(O)c1)OCCc1ccccc1 | 1 µM (active) | -12.2% [at 38 µM] | > 46 µM | > 46 µM | – | inactive | – | inactive | – | inactive | inactive | inactive | -10.7% [at 38 µM] | inactive | inactive | – | – |
| CN(C)c1ccc(-c2nn3c(-c4ccc(Cl)cc4)nnc3s2)cc1 | – | – | > 20.6 µM | – | – | – | – | – | – | – | – | – | – | – | – | 21.4% | 10 µM (active) |
